The supplement of paper PMC6555819

Assays:
Assay in all cases: PBM binding z-score (relative to random genomic background probes); higher = stronger binding; sequences stand for … in GC…GCGATTGACAGCGTAGAATGAAGG
[1] = test system: PPARg:RXRa DBDmut IVT, anti-RXR (DBD mutation: RXRa K156A/R161A, NR concentration 270 nM, RXRa partner concentration 90 nM)
Method in brief: (§1)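 Scanned fluorescence from custom Agilent 4×180K protein-binding microarrays was regression-normalized. Binding z-scores use random background probes as reference. Ligand-free nuclear receptor dimers were incubated on the arrays for 1 h and detected with antibodies against each partner (one per run).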

[2] = test system: PPARg:RXRa IVT, anti-PPARg (NR concentration 270 nM, RXRa partner concentration 90 nM)
Method in brief: as §1

[3] = test system: PPARg DBDmut:RXRa IVT, anti-PPARg (DBD mutation: PPARg1 K132A/R137A, NR concentration 270 nM, RXRa partner concentration 90 nM)
Method in brief: as §1

[4] = test system: PPARg DBDmut IVT, anti-PPARg (DBD mutation: PPARg1 K132A/R137A, NR concentration 270 nM)
Method in brief: as §1

[5] = test system: PPARg homodimer (NR concentration 180 nM)
Method in brief: as §1

[6] = test system: PXR:RXRa (NR concentration 270 nM, RXRa partner concentration 90 nM)
Method in brief: as §1

[7] = test system: PXR homodimer (NR concentration 270 nM)
Method in brief: as §1

[8] = test system: RARa:RXR (NR concentration 270 nM, RXRa partner concentration 90 nM)
Method in brief: as §1

[9] = test system: RARa homodimer (NR concentration 270 nM)
Method in brief: as §1

[10] = test system: RARb:RXRa (NR concentration 270 nM, RXRa partner concentration 90 nM)
Method in brief: as §1

[11] = test system: RARb homodimer (NR concentration 270 nM)
Method in brief: as §1

[12] = test system: RARg:RXRa (NR concentration 270 nM, RXRa partner concentration 90 nM)
Method in brief: as §1

[13] = test system: RARg homodimer (NR concentration 270 nM)
Method in brief: as §1

[14] = test system: RXRa DBDmut IVT, anti-RXR (DBD mutation: RXRa K156A/R161A, NR concentration 90 nM)
Method in brief: as §1

[15] = test system: RXRa homodimer (NR concentration 180 nM)
Method in brief: as §1

[16] = test system: THRa:RXRa (NR concentration 90 nM, RXRa partner concentration 90 nM)
Method in brief: as §1

[17] = test system: THRa homodimer (NR concentration 90 nM)
Method in brief: as §1

[18] = test system: VDR homodimer (NR concentration 270 nM)
Method in brief: as §1

Sequence	PBM binding z-score [1]	PBM binding z-score [2]	PBM binding z-score [3]	PBM binding z-score [4]	PBM binding z-score [5]	PBM binding z-score [6]	PBM binding z-score [7]	PBM binding z-score [8]	PBM binding z-score [9]	PBM binding z-score [10]	PBM binding z-score [11]	PBM binding z-score [12]	PBM binding z-score [13]	PBM binding z-score [14]	PBM binding z-score [15]	PBM binding z-score [16]	PBM binding z-score [17]	PBM binding z-score [18]
CAAACTAGGTCAAGAGGTCAAGGTCCGCTTCCCG	8.52	8.45	0.83	-0.359	5.33	5.88	1.72	7.29	2.29	5.54	5.98	7.92	7.98	2.28	8.06	4.25	3.13	3.74
CGTCCAAGCTCATAGGAGGTCAGTGAAGACAGAT	0.199	0.722	-0.21	-0.262	1.08	1.59	0.494	1.79	0.761	2.03	2.8	1.69	2.04	0.593	1.22	2.38	0.642	0.938
AGAATCAGGTTACCAAAGATCAGGGAAACGCTTG	3.77	3.08	0.88	1.06	0.0981	0.0669	-0.0157	0.359	-0.131	1.08	0.374	0.744	0.974	0.0556	0.775	1.36	0.124	-0.469
CAAACTAGGTAACGAAAGGTCAAAGTCGAATGAC	7.04	6.76	1.27	1.33	3.34	5.5	1.94	5.55	2.01	4.38	4.76	5.68	5.08	1.05	6.35	4	1.16	2.25
AGCTCTAGGTAAAGATAGTTCAGTGAATGCAAAT	2.67	1.19	0.745	0.441	0.456	0.84	0.602	0.3	1.11	0.525	1.34	0.3	0.62	-0.0733	0.094	0.782	0.107	0.592
TCATTTAGGTAAACAGGTGAAAGTCCGTAAGTTA	3.9	3.97	1.38	1.49	1.97	1.01	0.929	1.52	1.74	1.08	1.09	0.646	0.406	1.59	0.903	1.52	1.13	0.754
TCTAGCAGGCCAGAGGGTCGCTCAAGAGGTACGG	0.74	-0.213	-1.68	-1.41	-0.918	-0.366	-0.896	-0.208	-1.48	0.463	0.452	0.125	0.0431	-0.342	0.375	-0.276	-1.24	-0.526
CCTGCTAGGTCAATGGCCAGCTAAAGCAGCTCGC	4.15	3.04	-1.08	-1.25	0.733	0.566	-0.775	1.31	-0.563	3.73	2.64	3.43	3.65	1.05	1.79	1.98	0.178	-0.525
CAAACTAGGTCAAGAGGTCATAGTCCGCTTCCCG	8.3	8.47	3.3	2.09	5.93	5.98	2.28	7.42	2.36	5.19	5.49	7.6	7.08	2.78	7.48	4.35	2.59	3.82
TCTCGGAGCACACGAAAGGTCAGAGCTCGACATC	0.786	0.883	-0.964	-0.475	2.57	3.52	-0.0353	4.12	0.999	3.45	4.06	3.96	3.53	0.437	3.98	2.41	-0.342	-0.387
CGTACAAGGTCAATGCTAGGTCAGTGAAAGCATT	4.05	4.92	0.909	0.378	5.84	5.07	2.03	6.46	2.18	5.33	5.18	7.9	7.1	3.82	6.04	4.45	3.05	3.22
TTACGAAGGTGAAGGTCGTTGATCCCTCTGTAGA	1.43	2.62	0.0113	-0.332	0.462	1.58	-0.113	1.68	-0.46	2.23	1.84	1.38	1.26	0.133	1.93	1.52	0.135	0.942
CCTATTAGGTGACCATAAGGGCAACCGAAGCTCG	5.2	4.27	0.935	-0.392	0.93	0.636	0.326	1.19	0.485	1.87	2.13	2.09	1.22	-0.22	1.08	2.64	1.52	0.127
TTACCAAGTTGAAAGGTCGTTGATGCACGCCTTG	0.565	1.78	-0.471	0.0768	1.5	3.35	0.56	4.05	0.532	2.34	2.1	2.9	1.34	1.31	4.21	1.92	-0.189	1.58
GCTAGTTGGTCAGTAAAAGGTCATACACCGGTCG	0.651	2.38	-0.0949	-0.0441	3.01	4.5	1.09	5.05	1.09	3.94	4.93	4.81	3.6	0.515	4.8	3.39	1.35	2.09
TCTCGGAGGACAGGAAGGTCAGAGCTTTCCAGAG	1.52	0.389	-1.38	-1.7	0.357	1.36	-0.0214	1.42	0.192	2.76	3.54	2.42	2.34	0.51	1.69	2.1	0.256	0.37
TAGCCTAGGTCAGTGGGCCAGTATAGTACGCATC	2.3	3.72	-0.247	0.15	0.486	0.1	-0.662	0.533	-1.07	3.01	2.1	2.45	3.58	-0.571	1.03	1.29	-0.197	-0.446
ACTAGTTGGTCAGCTGAGGTCACCCACAATTCGG	1.12	2.73	0.761	0.737	3.43	5.45	1.71	4.87	1.52	3.58	4.38	4.14	4.02	1.19	3.69	4.97	5.19	3.57
CGTCAAGGTTCAAGGTAACGTAACAGAAAGCAGC	-0.0787	0.903	-0.883	-0.847	1.12	1.87	0.422	2.3	-0.0336	3.24	1.73	3.11	2.71	4.1	3.11	2.61	1.01	3.6
TCTTGTAGATCAGCCGGTTAAGAAAGCTGGCCAA	1.7	-0.0533	-0.491	0.198	-0.81	-0.0108	-0.447	0.0162	-0.458	-0.316	-0.307	-0.542	-0.822	0.73	-0.222	-0.482	-0.883	-0.659
GCTAGCGGGCCATTTGGGTCACTCAATGACGGGC	1.3	1.48	-0.871	-1.28	-0.0904	0.246	-0.44	0.906	-1.07	1.26	1.54	0.986	1.19	-0.841	0.742	1.94	0.129	0.0296
TTACCAAGGTGAAGGTCATTGATCCCTCTGTAGA	2.03	4.57	1.28	-0.00818	2.06	3.74	0.712	3.95	0.469	3.88	3.83	3.84	3.53	1.15	4.16	3.41	1.74	2.17
CGTACTAGGTCAAGGACAGTGAATCTCCGCACGC	7.55	7.47	2.25	1.3	2.34	1.19	0.03	2	1.16	4	3.14	3.81	4.64	1.21	2.53	3.22	2.42	0.444
CCTCGGAGGACAACAGGAGGTCCGAGCTGCCAGA	-0.427	-0.95	-1.85	-2.01	-0.576	-0.914	-0.768	-0.793	-0.318	1.1	0.279	0.372	0.854	-0.16	-0.455	0.4	-0.324	-0.197
CAAATTAGGTCACGAAAGGTCAAAGTCGAATGAC	8.68	8.9	4.28	2.39	5.32	7.26	2.64	7.69	3.07	5.8	6.08	8.12	8.73	2.57	8.6	5.25	3.01	3.61
AATACTGGGTCATCGTAGGCCAGAGTACGCACAG	6.46	6.97	1.65	2.15	1.67	2.44	0.428	2.35	0.903	3.49	3.24	3.52	3.91	0.934	3.11	3.85	0.749	1
ATCTCTAGGTAACCAAGTTCAGTGCATGCCGAAC	3.99	3.29	0.293	0.732	0.815	2.2	2.24	1.03	0.856	1.37	1.69	0.735	0.952	1.12	0.814	1.62	0.968	3.1
TATACAGGGTCAAAAGCCAGAGTACGAATGTCGA	1.58	3.89	1.82	1.55	1.9	3.49	0.526	4.49	0.877	3.73	2.74	4.82	4.2	2.54	5.88	3.04	0.446	2.71
TCTTCTAGATCAACAGGAGGTTAAGAAAGATCGA	1.93	1.19	1.81	1.8	0.382	0.755	0.113	1.32	0.555	0.762	0.617	0.984	0.501	0.855	1.01	0.77	-0.076	-0.175
